p53null 32C kill = qHTS Screen for Compounds that Selectively Target Cancer Cells with p53 Mutations: Cytotoxicity of p53 Null Cells at the Permissive Temperature; H1299-neo p53 null cells, ATP luminescence, 24 h, 32C; Potency, µM (titrated, usually from 46.1 µM), actives largely listed as cytotoxic; actives 0.62% (n = 55,000); note: nearly all actives have a fitted effect of over 55% in size
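H1299-neo, 600 cells/well; overnight 37C; cpd up to 46 uM, 24 h at 32C; ATPlite luminescence after 20 min RT; normalized to DMSO (0%) and tamoxifen 100 uM (100% kill); Hill-fit AC50.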
GALC G270D act = A Novel Cell-Based Assay to Identify Small Molecules for B -Galactocerebrosidase; 145M-Twi-hGALC-G270D cells (Twitcher mouse brain line with human GALC G270D), HMU-beta-Gal fluorescence, 48 h; Potency, µM (doses to about 57.5 µM), most hits filed as activators; actives 0.1% (n = 45,000); note: nearly all actives have a fitted effect of over 65% in size
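Mutant human GALC (G270D), stably expressed in a Twitcher mouse brain cell line lacking endogenous GALC, is measured in live-treated cells via 6-hexadecanoylamino-4-methylumbelliferyl-β-galactoside hydrolysis (0.1 mM final, pH 5.2) with fluorescent detection.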
NTMT1 inhibitor = Primary qHTS for Inhibitors of N-terminal methyltransferase 1 (NTMT1): MTaseGlo Assay | N-terminal Xaa-Pro-Lys N-methyltransferase 1 (Homo sapiens), Q9BV86 | NTMT1 MTase-Glo SAH luminescence, purified enzyme | Potency, µM (highest dose often 114 µM), most hits filed as inhibitors | actives 2.5% (n = 59,000); note: nearly all actives have a fitted effect of over 65% in size
Target sequence (Q9BV86 whole entry, looked up): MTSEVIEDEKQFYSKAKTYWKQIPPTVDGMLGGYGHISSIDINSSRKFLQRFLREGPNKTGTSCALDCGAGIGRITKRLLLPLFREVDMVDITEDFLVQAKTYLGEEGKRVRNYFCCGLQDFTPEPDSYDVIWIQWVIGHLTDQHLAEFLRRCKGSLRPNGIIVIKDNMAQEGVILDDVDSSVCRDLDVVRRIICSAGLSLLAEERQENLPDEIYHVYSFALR
DRV1 agonist = qHTS for Agonists of Human Resolvin D1 Receptor DRV1. Probable G-protein coupled receptor 32 (Homo sapiens), O75388. CHO-K1 GPR32 beta-arrestin PathHunter luminescence, 90 min; zero percent set by DMSO-only wells. activation, % at 76.9 µM. actives 2.5% (n = 48,000);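 active = activation of at least 60% and not above a set upper limit, about 1 call in 100 departs from these limits; inconclusive = activation of 40% to 60%, or above that upper limit; inactive = activation under 40%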
Target sequence (O75388 whole entry, looked up): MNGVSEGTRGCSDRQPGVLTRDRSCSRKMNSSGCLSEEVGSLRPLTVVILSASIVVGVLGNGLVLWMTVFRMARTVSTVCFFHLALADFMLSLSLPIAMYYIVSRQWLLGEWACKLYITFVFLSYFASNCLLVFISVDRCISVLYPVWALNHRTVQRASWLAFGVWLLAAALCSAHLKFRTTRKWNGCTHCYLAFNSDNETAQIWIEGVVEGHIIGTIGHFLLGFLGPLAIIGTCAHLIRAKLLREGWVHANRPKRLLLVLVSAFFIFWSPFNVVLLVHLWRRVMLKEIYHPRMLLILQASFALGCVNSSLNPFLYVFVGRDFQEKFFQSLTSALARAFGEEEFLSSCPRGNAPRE
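CHO-K1 cells stably expressing ProLink-tagged GPR32 and Enzyme Activator-tagged beta-arrestin were seeded at 2,500 cells/well overnight, exposed to compounds for 90 min at 37 °C, then read by beta-Gal complementation chemiluminescence after 1 h detection reagent.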
SKOV3 invasion = Primary qHTS assay for Inhibitors of ovarian cancer metastasis using an organotypic tumor microenvironment (TME) model. actives 0.1% (n = 46,000). Potency, µM (titrated, usually from 45.8 µM), hits mostly inhibitors. SKOV3ip1-GFP adhesion/invasion on 3D omental model, fluorescence; note: nearly all actives have a fitted effect of over 65% in size
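qHTS, 4-pt dose (0.36-46 umol/L); SKOV3ip1-GFP, 1,200 cells/well, no FBS; primary omental fibroblast/mesothelial co-culture 48 h pre-grown; 2 h RT + 16 h 37 C; PBS wash, 4% PFA; GFP count 488/509 nm.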
p53null 39C tox = qHTS Screen for Compounds that Selectively Target Cancer Cells with p53 Mutations: Cytotoxicity of p53 Null Cells at the Nonpermissive Temperature. H1299 p53-null (neo) cells, 39C, ATPlite viability, 24 h. Potency, µM (highest dose often 46.1 µM), hits mostly cytotoxic. actives 0.97% (n = 55,000); note: nearly all actives have a fitted effect of over 50% in size
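Luminescent ATP signal reported cell survival after H1299 lines (neo, p53 null; or p53 A138V) received up to 46 uM compound and 24 hr incubation at 39C.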
Numbers stand for hits; ! = a repeat was not active; [ ] = remark or other dose. Rows were chosen to be rich in hits. Some 4% of all compounds tested hit in one or more screens of this group. Unless noted, calls come from the whole dose curve; as a rule, active = well fitted curve in the direction sought with a large enough effect; inconclusive = small, poorly fitted or top-dose-only effect, or another doubt; inactive = no such curve, though single readings can be large; an effect the other way counts as inactive or inconclusive.

`COC1CC/C=C(\C)C(=O)Nc2cc(O)cc(c2)CC(C)CC(OC)C(O)C(C)/C=C(\C)C1OC(N)=O` (stereo unspecified) gave NTMT1 inhibitor inactive.
`C=CC(=O)N[C@H]1CCOC[C@H]1Nc1ncc2cc(-c3c(Cl)c(OC)cc(OC)c3Cl)ccc2n1` gave NTMT1 inhibitor inactive.
`CC(C)(C)NCc1cc(Nc2ccnc3cc(Cl)ccc23)c2c(c1O)CCCC2` gave NTMT1 inhibitor inactive[0.501 µM].
CCN(CC)C(=O)Cn1c(=O)cc(C)c2c(C)nn(-c3cccc(Cl)c3C)c21 was read as p53null 32C kill inactive, GALC G270D act inactive, NTMT1 inhibitor inactive, DRV1 agonist 94, SKOV3 invasion inactive and p53null 39C tox inactive.
`CN(CCCNC(=O)c1cc2c(Cl)nc3ccccc3c2s1)Cc1ccccc1` gave p53null 32C kill inconclusive, GALC G270D act inactive, NTMT1 inhibitor inconclusive, DRV1 agonist inactive, SKOV3 invasion inconclusive and p53null 39C tox 25µM.
`O=S(=O)(Nc1nccs1)c1ccc(NCc2cc(F)ccc2O)cc1` gave NTMT1 inhibitor inactive.
O=C(Nc1cccc(S(=O)(=O)Nc2ccc(Cl)cc2)c1)c1ccc(Cl)nc1 was read as p53null 39C tox inactive[1.84 µM].
Screening CCCC(=O)NCCc1csc(-c2ccc(Cl)cc2)n1 returned NTMT1 inhibitor inactive.
Screening CC(C)c1ccc(NC(=O)Cn2c(=O)oc3cc(S(=O)(=O)N4CCCC4)ccc32)cc1 returned p53null 32C kill inactive, GALC G270D act inactive, NTMT1 inhibitor inactive, DRV1 agonist 97, SKOV3 invasion inactive and p53null 39C tox inactive.
Screening CCCCN1C(C(=O)c2ccccc2)=C(OC(C)=O)c2ccccc2S1(=O)=O returned p53null 32C kill inconclusive, GALC G270D act inactive, NTMT1 inhibitor inactive, DRV1 agonist inactive, SKOV3 invasion inactive and p53null 39C tox 5µM.
Screening Cc1cc(C(=O)Nc2sc3c(c2C#N)CCCC3)no1 returned p53null 32C kill 14.1µM and p53null 39C tox 11.2µM.
`CN(C)CCNc1ncnc2c1cnn2-c1cccc(Cl)c1` gave p53null 32C kill inactive, GALC G270D act inactive, NTMT1 inhibitor inactive, DRV1 agonist 87.2, SKOV3 invasion inactive and p53null 39C tox inactive.
CN1CCC(c2c(O)cc(O)c3c(=O)cc(-c4ccccc4Cl)oc23)C1CO (stereo unspecified) was read as NTMT1 inhibitor 50.1µM.
`COC(=O)c1ccc(NS(=O)(=O)c2ccc3[nH]c4c(c3c2)CCCCC4)cc1` gave p53null 32C kill inactive, GALC G270D act inactive, NTMT1 inhibitor inconclusive, DRV1 agonist inactive, SKOV3 invasion inactive and p53null 39C tox 16µM.
Screening CC(=O)OC1C(O)C(C)=C(CCC(C)CC(=O)O)C2(C)CCCC(C)(C)C12 (stereo unspecified) returned NTMT1 inhibitor inactive.
Screening O=C(c1cc2ccc3cccnc3c2[nH]1)N1CCN(c2ccc(Cl)cc2)CC1 returned p53null 32C kill inactive, GALC G270D act inactive, NTMT1 inhibitor inactive, DRV1 agonist inactive, SKOV3 invasion inactive and p53null 39C tox inactive.
Screening O=C(Nc1nonc1-c1ccc(Br)cc1)c1ccco1 returned p53null 32C kill inactive, GALC G270D act inactive, NTMT1 inhibitor inactive, DRV1 agonist 71, SKOV3 invasion inactive and p53null 39C tox inactive.
Screening CCCc1cc(=O)n2[nH]c(-c3ccc(C)cc3)nc2n1 returned p53null 32C kill inconclusive, GALC G270D act inactive, NTMT1 inhibitor inactive, DRV1 agonist inactive, SKOV3 invasion inactive and p53null 39C tox inactive.
Screening CC(C)(C)c1ccc(CN2CCN(C(c3ccccc3)c3ccc(Cl)cc3)CC2)cc1 (stereo unspecified) returned NTMT1 inhibitor inactive.
COc1ccc(Oc2cc(C)c(-c3csc(NC(=O)c4ccncc4)n3)c(C)c2)cc1 was read as NTMT1 inhibitor inactive.
`COc1ccccc1CCNC(=O)C1CCN(c2nnc(C)c3c(C)n(-c4ccc(C)cc4)nc23)CC1` gave p53null 32C kill inactive, GALC G270D act inactive, NTMT1 inhibitor inconclusive, DRV1 agonist inactive, SKOV3 invasion inconclusive and p53null 39C tox 10µM.
For O=C(COc1ccccc1[N+](=O)[O-])Nc1cccc(-c2nc3ccccc3s2)c1 the results were p53null 32C kill inactive, GALC G270D act inactive, NTMT1 inhibitor inactive, DRV1 agonist 84, SKOV3 invasion inactive and p53null 39C tox inactive.
Cc1cc(N[S+](=O)([O-])c2ccc(NC(=O)Cn3c(=O)oc4ccc(Cl)cc43)cc2)no1 was read as NTMT1 inhibitor inactive.
Screening Cc1cc(NS(=O)(=O)c2ccc(NC(=O)Cc3cccc4ccccc34)cc2)no1 returned NTMT1 inhibitor inactive.
Screening O=c1cc(-c2ccc(O)c(O)c2)oc2cc(O)cc(O)c12 returned NTMT1 inhibitor 32µM! and SKOV3 invasion inactive.
CCOC(=O)c1c(NC(=O)/C=C/c2ccc(Cl)cc2)sc2c1CCC(C)C2 (stereo unspecified) was read as p53null 32C kill inactive, GALC G270D act inactive, NTMT1 inhibitor inconclusive, DRV1 agonist 79, SKOV3 invasion inactive and p53null 39C tox inactive.
Screening O=C(NCCc1csc(-c2cccc(F)c2)n1)c1ccc(Br)o1 returned p53null 32C kill inactive, GALC G270D act inactive, NTMT1 inhibitor inactive, DRV1 agonist 93.8, SKOV3 invasion inactive and p53null 39C tox inactive.
Screening COc1cccc(CNCCSc2nnnn2C)c1OCc1ccc(Cl)cc1 returned p53null 32C kill inactive, GALC G270D act inactive, NTMT1 inhibitor inconclusive, DRV1 agonist 116, SKOV3 invasion inactive and p53null 39C tox inactive.

Bioassay records (PubChem)
